# ERK AVP block – inhibitors of vasopressin-stimulated ERK signaling pathway; AID 995; Potency, µM (highest dose often 57.5 µM), for the others: at the top dose activity, negative = inhibition, usual class: inhibitors; 72,000 compounds, 0.99% hits; HEK293-V1b, vasopressin-stimulated pERK AlphaScreen; note: % is set by controls: 0 for no effect and ±100 for the full control effect; nearly all actives have a fitted effect of over 55% in size
#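 V1b-HEK293 cells; cpd 30 min 37C; 25 nM vasopressin 5 min; lyse 10 min; AlphaScreen beads 5 hr RT. Normalized to DMSO basal and 25 nM vasopressin; AC50 by Hill fit.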
# PK Bst – modulators of Bacillus stearothermophilus pyruvate kinase; purified pyruvate kinase, luminescence ATP production; ribose 5-phosphate activator present at AC10; Potency, µM; 51,000 compounds, 1.2% hits; in the data active = potency below about 11 µM; inconclusive = mostly about 12 µM to 25 µM;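 the screen sought inhibitors and activators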;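 note: scaled between full activation by ribose 5 phosphate and full inhibition by luteolin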
# HEK293 cAMP cs – counter-screen for TSHR agonists: cAMP increase in parental HEK293; parental HEK293 CNG cAMP sensor, membrane potential fluorescence; Potency, µM (highest dose often 57.1 µM), inactives show top-dose activation, hits mostly activators; 73,000 compounds, 2.5% hits; AID 938; note: % of control where 0% means no effect; nearly all actives have a fitted effect of over 55% in size
#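 Parental HEK 293 cells stably expressing a cAMP-gated CNG channel were loaded with membrane potential dye containing 100 uM RO 20-1724 for 60 min. Compound added for 30 min; depolarization read as fluorescence intensity at 590 nm.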
# GBA activity – modulators of human glucocerebrosidase. 48,000 compounds, 1.1% hits. purified enzyme, resorufin glucoside fluorescence (screen aimed at inhibitors), 20 min. Potency, µM. P04062; in the data active = potency below about 15 µM; inconclusive = mostly about 16 µM to 33 µM;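 note: the screen sought inhibitors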
# Target sequence (P04062 whole entry, looked up): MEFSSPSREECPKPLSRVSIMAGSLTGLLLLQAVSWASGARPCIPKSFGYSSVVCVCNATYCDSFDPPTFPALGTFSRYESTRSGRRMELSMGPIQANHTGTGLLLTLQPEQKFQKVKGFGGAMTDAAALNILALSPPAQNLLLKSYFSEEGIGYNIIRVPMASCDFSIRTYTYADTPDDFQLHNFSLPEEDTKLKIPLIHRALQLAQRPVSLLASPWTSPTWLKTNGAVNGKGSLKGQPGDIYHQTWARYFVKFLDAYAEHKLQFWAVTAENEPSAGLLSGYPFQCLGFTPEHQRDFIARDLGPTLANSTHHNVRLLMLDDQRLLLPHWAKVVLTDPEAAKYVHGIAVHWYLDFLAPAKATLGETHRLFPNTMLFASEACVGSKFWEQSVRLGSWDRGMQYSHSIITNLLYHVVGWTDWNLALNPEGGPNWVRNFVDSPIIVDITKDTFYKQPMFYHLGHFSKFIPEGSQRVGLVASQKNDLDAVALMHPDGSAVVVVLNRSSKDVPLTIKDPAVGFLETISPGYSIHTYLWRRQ
#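 Wild-type enzyme at 0.2 nM final in 50mM citric acid/KH2PO4, 10mM sodium taurocholate, 0.01% tween-20, pH 5.9, with resorufin beta-D-glucopyranoside at 30 uM final. Compounds titrated, 20 min at RT, red fluorescence read; AC50 from titration.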
# TSHR agonist – TSH receptor (human) agonism; HEK293-CNG-TSHR cells (CNG channel as cAMP sensor), membrane potential dye, cAMP; Potency, µM (doses to about 57.1 µM), without a hit: at the top dose activation, most hits filed as activators; P16473; 73,000 compounds, 0.48% hits; active = well fitted activation curve with a large enough effect in the main read-out, with a control signal flat, not every such curve was filed as active; inconclusive = small, poorly fitted or top-dose-only effect, or a change in a side signal; inactive = no such curve, though single readings can be large or run the other way; % of control where 0% means no effect;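 note: the control signal comes from parental cells without the receptor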
#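 HEK 293 cells stably expressing TSHR and a cAMP-gated CNG channel; parental CNG-only cells as counterscreen. Cells preloaded 60 min with membrane potential dye plus 100 uM RO 20-1724, then compound 30 min; fluorescence read at 590 nm.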
# Luciferase inh – firefly luciferase inhibition; P08659; purified firefly luciferase, luminescence, 8 min; Potency, µM (titrated, usually from 57.1 µM), for the others: at the top dose activity change, negative = inhibition, actives largely listed as inhibitors; 72,000 compounds, 2.2% hits; note: % is set by controls: 0 for no effect and ±100 for the full control effect; nearly all actives have a fitted effect of over 40% in size
#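 Titration-based qHTS; buffer 50 mM imidazole pH 7.2, 50 mM KCl, 7 mM MgCl2, 10 uM ATP, 0.01% Tween 20, 0.05% BSA; luciferase/luciferin detector mix added after compound; 8 min, ambient; luminescence.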
# Starred values were filed as active, the others as inactive; i = inactive; ? = inconclusive; . = no result given; [ ] = dose if it differs, or a comment. An excerpt weighted towards active compounds, which were near 6.1% of everything screened. Unless noted, calls come from the whole dose curve; as a rule, active = well fitted curve in the direction sought with a large enough effect; inconclusive = small, poorly fitted or top-dose-only effect, or another doubt; inactive = no such curve, though single readings can be large; an effect the other way counts as inactive or inconclusive. Potency is the fitted concentration of half-maximal effect.
SMILES,ERK AVP block,PK Bst,HEK293 cAMP cs,GBA activity,TSHR agonist,Luciferase inh
Clc1ccc2nc(N3CCCCC3)sc2c1,7.5%,i,-1.7%,>76.9,7.0%,?
Clc1ccc(Cn2ncc3c(N4CCCCC4)ncnc32)c(Cl)c1,17.2%,>57,19.9%,11*,11.4%,-0.3%
Cc1cc(C#N)c(C)n1-c1cc(C(F)(F)F)ccc1N1CCOCC1,18.3%,>57,12.6µM*,i,?,-0.7%
O=C(/C=C\Nc1ccccn1)c1ccc(Cl)cc1,18.2%,.,8.5%,.,16.1%,1.26µM*
CCCCCCCCCC(=O)O[C@H](CC(=O)O)C[N+](C)(C)C,2.3%,.,7.4%,.,0.3%,0.1%
C[C@@H]1NC(=O)C/C=C\[C@@H](C)[C@@H]2C=C[C@H](O)[C@@H](COC(=O)[C@H](C)NC(=O)C/C=C\[C@@H](C)[C@@H]3C=C[C@H](O)[C@@H](COC1=O)O3)O2,6.0%[11.5 µM],.,5.1%[11.4 µM],.,4.8%[11.4 µM],0.5%[11.4 µM]
CC12CC[C@@H]3c4ccc(OP(=O)(O)O)cc4CCC3C1CCC2=O (stereo not given in full),-6.6%[11.5 µM],.,-7.0%[11.4 µM],.,-2.3%[11.4 µM],2.8%[11.4 µM]
CCOc1cccc2cc(-c3csc(NC(=O)CCC(=O)N4CCN(C)CC4)n3)c(=O)oc12,-0.5%,.,13.5%,12.4*,6.2%,1.0%
CSCCC(Nc1ncnc2ccc(Br)cc12)C(=O)O (stereo not given),-17.4%,.,2µM*,>76.9,?,1.7%
Cc1nn2cc(-c3ccc(Cl)cc3)nc2s1,-15.5%,?,8.5%,>76.9,-14.3%,3.16µM*
C=CCOC(=O)c1[nH]c2c(c1C)C(=O)CC(c1cc(OC)c(OC)c(OC)c1)C2 (stereo not given),?,.,?,.,?,-0.5%
COc1nc(-c2ccccc2)ccc1-c1noc(COc2ccccc2)n1,48.1%,>57,31.6µM*,>76.9,?,-0.1%
O=C1c2ccccc2[C@@H]([C@@H]2c3ccccc3C(=O)c3cc(Br)ccc32)c2ccc(Br)cc21,?,.,6.0%[11.4 µM],.,-4.4%[11.4 µM],0.9%[11.4 µM]
COc1ccc(-n2c(C)cc(C(=O)Cn3c(NCCO)nc4ccccc43)c2C)cc1,10µM*,>57,21.4%,i,10.8%,5.6%
COC(=O)c1ccc(-n2nnnc2SCc2ccccc2OC)cc1,72.3%,>57,15.8µM*,>76.9,?,0.3%
C#C[C@@]1(O)CC[C@@H]2[C@@H]3CCC4=C(CCC(=O)C4)[C@H]3CC[C@]21C,?,.,?,.,?,0.5%[25.5 µM]
CCOC(=O)C1CCN(c2ncnc3c2oc2ccc(Cl)cc23)CC1,-9.5%,?,25.1µM*,13.3*,?,1.6%
c1c2c(cc3sc(N4CCOCC4)nc13)OCCO2,-9.2%,4.45*,-3.5%,>76.9,28.9%,1.58µM*
N=C(N)SCCCN,2.4%[11.5 µM],.,-3.0%[11.4 µM],.,6.0%[11.4 µM],2.4%[11.4 µM]
CC(c1ccco1)N(C(=O)CSc1ccc(Br)cc1)c1ccccn1 (stereo not given),18.5%,>57,25.1µM*,>76.9,?,0.5%
COc1ccccc1-c1noc(-c2ccco2)n1,-23.8%,.,4.2%,>76.9,2.6%,20µM*
CCCCCCCC#Cc1ccccc1C(NC(=O)OC)C(C(=O)OC)C(=O)OC (stereo not given),13.2%[11.5 µM],.,23.7%[11.4 µM],.,12.1%[11.4 µM],.
CCCCOc1[nH]c2nc(-c3ccco3)n(Cc3ccco3)c(=N)c2c1C#N,8.8%,10.9*,3.4%,>76.9,5.7%,1.6%
c1ccc(Nc2c3c(nc4ncnn24)CCC3)cc1,-14.8%,>57,-1.4%,>76.9,12.0%,1.2%
O=P(O)(CCP(=O)(O)c1ccccc1)c1ccccc1,22.0%[11.5 µM],.,-3.3%[11.4 µM],.,7.3%[11.4 µM],1.5%[11.4 µM]
SMILES,ERK AVP block,PK Bst,HEK293 cAMP cs,GBA activity,TSHR agonist,Luciferase inh
O=C(CSc1nnc(-c2ccco2)n1Cc1ccccc1)OC1CCCCC1,-22.0%,.,3.98µM*,>76.9,?,-29.5%
CCc1nnc(NC(=O)Cn2nnc(-c3ccccc3F)n2)s1,6.2%,>57,17.9%,4.46*,.,1.7%
CN(CCNC(=O)C1CC(=O)N(c2ccc(F)c(Cl)c2)C1)Cc1ccccc1 (stereo not given),16.2%,>57,6.1%,15.4*,5.0%,-0.2%
O=C(CSc1ccc(Cl)cc1)N1CCOCC1,-3.6%,>57,2.4%,>76.9,-5.1%,-1.2%
COC(=O)C1=C(C)N(Cc2ccccc2)C2=C(C(C)=O)C[C@@](O)(C(=O)OC)C(=O)N2C1c1ccccc1 (stereo not given in full),-9.0%[11.5 µM],.,19.2%[11.4 µM],.,-6.4%[11.4 µM],.
COc1ccc(C2C(=O)c3ccccc3C2=O)cc1,8.8%,.,.,.,.,.
CC(C)N(Cc1nc(-c2ccc(Cl)cc2)no1)C(=O)CCC1CCCC1,112.1%,.,20µM*,.,?,-10.3%
O=c1cc(O)cc(/C=C\c2ccc(O)c(O)c2)o1,?,.,?,.,?,-22.3%
COc1cccc(-c2cncnc2Nc2ccc(F)cc2)c1,?,.,-2.2%,.,26.1%,1.0%[2.29 µM]
CCOc1ccc2nc(N3CCOCC3)nc(C)c2c1,21.9%,i,11.8%,.,1.7%,15.8µM*
CN(Cc1ccco1)c1nc(-c2cccc(C#N)c2)nc2ccccc12,20.8%,.,26.5%,.,.,0.7%[2.29 µM]
CCOC(=O)CNc1c(-c2ccc(O)cc2)nc2ccccn12,-26.3%,>57,?,?,?,-16.9%
CCCCCCCC1=CC2=CC(=O)C(C)(O)C(=O)C2=CN1CCCC (stereo not given),-16.1%[11.5 µM],.,-4.6%[11.4 µM],.,-11.4%[11.4 µM],.
CC(C)=CC(=O)Nc1ccccc1C(N)=O,-6.9%,>57,3.8%,>76.9,-8.0%,0.9%
CCN1C(=O)[C@H]2[C@H]3[C@H](O)[C@H](O)C/C(=N/O[C@@H](C)CN4CCCCc5nc(C)c(C)cc54)[C@@H]3CC[C@@H]2C1=O,11.6%[11.5 µM],.,-0.1%[11.4 µM],.,5.3%[11.4 µM],-0.1%[11.4 µM]
N#CCSc1nnc(COc2cccc3ccccc23)n1-c1ccccc1,-11.3%,>57,12.6µM*,.,?,-2.2%
O=C(O)[C@H]1C[C@H](C(=O)O)N1,-2.9%,.,?,.,?,-7.5%
O=C(O)CC[C@]1(C(=O)O)CCC(=O)c2ccccc21,19.7%[11.5 µM],.,10.2%[11.4 µM],.,1.5%[11.4 µM],3.9%[11.4 µM]
CCOc1ccc(Nc2nc(NCCN3CCOCC3)nc(OC)n2)cc1,8.6%,6.31*,-5.3%,?,-2.2%,-2.8%
Cc1ccccc1Cc1c(C)nc2c(C(=O)N3CCN(Cc4ccc5c(c4)OCO5)CC3)cnn2c1C,-13.7%,>57,20µM*,>76.9,?,1.7%
Cc1csc(NC(=O)c2cc3c(s2)-c2ccccc2OC3)n1,-24.4%,.,22.4%,.,3.8%,-8.9%
CCOc1cccc2cc(C(=O)Nc3nccs3)c(=O)oc12,5.8%,>57,-4.3%,>76.9,-5.6%,-1.0%
COC(=O)c1ccc(C(NC(=O)OCc2ccccc2)/C(F)=C/[C@@H](C)C(=O)NC2CCCCC2)cc1 (stereo not given in full),2.7%,.,?,.,?,.
COc1ncc2nc(-c3cccc(C#N)c3)c(=O)n(CCC#N)c2n1,?,.,5.4%,.,-7.4%,-0.4%[11.4 µM]
CO[C@H]1COC(=O)[C@H](C)COC(=O)[C@@H](OCc2ccccc2)/C=C\[C@@H]1C,18.1%[11.5 µM],.,2.0%[11.4 µM],.,6.4%[11.4 µM],1.3%[11.4 µM]
Cc1cc(C)c(C)c(S(=O)(=O)Nc2ccccc2C(=O)O)c1C,.,.,2.8%,.,2.5%,.
CCc1c2c(nc3cccc(OC)c13)OC(CC)C2 (stereo not given),-6.7%,.,15.8µM*,.,?,.
COc1ccccc1C(=O)N1CCN(c2nc3cc(C)c(C)cc3cc2C#N)CC1,14.4%,>57,12.6µM*,>76.9,?,-2.9%

# High-throughput results (PubChem)
